Screens as filed in PubChem BioAssay.
This is a sample that favours compounds with a hit; in the whole collection about 10% have one here.
HP1b binding inh: blocks HP1-beta chromodomain binding to methylated histone tails; P83916; AlphaScreen HP1-beta / biotin-H3K9me3 peptide binding; Potency, µM (top dose mostly 114 µM), actives largely listed as inhibitors; 390,000 compounds, 0.56% hits; also: nearly all actives have a fitted effect of over 70% in size
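Compound inhibition of the preformed complex between 50 nM HP1-beta and 50 nM biotinylated H3K9me3 peptide was read by AlphaScreen. Buffer was PBS pH 7.4 with 0.01% Tween-20. Incubations ran 30 min at room temperature, with 10 ug/mL donor/acceptor beads.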
L3MBTL1 block: blocks human L3MBTL1 | AID 485360 | AlphaScreen L3MBTL1–H3K9me1 peptide binding | Potency, µM (series often up to 57.1 µM), usual class: inhibitors | 230,000 compounds, 0.66% hits | Q9Y468; also: nearly all actives have a fitted effect of over 60% in size
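First, the protein-peptide complex forms for 30 min at room temperature (L3MBTL1 50 nM, biotinylated H3K9me1 peptide 75 nM). Next, compounds are pin-transferred and incubated 30 min. Finally, AlphaScreen beads are added and read after 30 min.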
JMJD2A Tudor: inhibitors of human JMJD2A Tudor domain; O75164; AlphaScreen JMJD2A-Tudor / H3K4me3 peptide binding; Potency, µM (series often up to 114 µM), most hits filed as inhibitors; 390,000 compounds, 4.4% hits; also: nearly all actives have a fitted effect of over 50% in size
G9a block: inhibitors of human histone lysine methyltransferase G9a. Potency, µM (doses to about 102 µM), actives largely listed as inhibitors. AID 504332. Q96KQ7. 350,000 compounds, 8.8% hits. G9a H3K9 monomethylation, AlphaScreen, 2 h; also: nearly all actives have a fitted effect of over 75% in size
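Readings reflect AlphaScreen signal from monomethyl-H3K9 antibody detection. HMT at 20 nM; substrate b-H3K9 500 nM; cofactor SAM 20 uM; 2 h RT reaction; compounds tested as titrations in qHTS with 15 min preincubation.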
BAZ2B block: BAZ2B (human) inhibition; Potency, µM (doses to about 114 µM), actives largely listed as inhibitors; AlphaScreen BAZ2B-H3K14Ac peptide displacement; 360,000 compounds, 4.4% hits; also: nearly all actives have a fitted effect of over 60% in size
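In this displacement format the biotinylated H3(5-23) peptide acetylated at Lys14 serves as ligand at 50 nM, with BAZ2B at 50 nM in PBS pH 7.4 containing 0.01% Tween-20. Donor and acceptor beads are 10 ug/mL final.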
GLS inh: glutaminase GLS (human) inhibition. O94925. GLS enzymatic activity, qHTS titration. Potency, µM (highest dose often 45.5 µM), hits mostly inhibitors. 410,000 compounds, 0.21% hits
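Assay buffer: 45 mM KH2PO4 pH 8.2, 0.02% Tween-20. hKGA acts on L-glutamine (1 mM solution added); product glutamate is reported by an oxidase/peroxidase Amplex Red coupling, with fluorescence taken at baseline and 30 min.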
Numbers stand for hits; . = inactive; ? = inconclusive; / = no result shown; [ ] = another dose, or the depositor's remark. Calls follow the shape of the dose curve; as a rule, active = well fitted curve in the direction sought with a large enough effect; inconclusive = small, poorly fitted or top-dose-only effect, or another doubt; inactive = no such curve, though single readings can be large; an effect the other way counts as inactive or inconclusive.

SMILES	HP1b binding inh	L3MBTL1 block	JMJD2A Tudor	G9a block	BAZ2B block	GLS inh
Cc1ccc(/C=C(\NC(=O)c2ccccc2)C(=O)N2CCCCC2)cc1	.	.	.	?	.	.
Cc1cc(C)n(C)c(=O)c1C#N	.	.	.	.	.	.
CCOc1cc(CN2CCN(C(=O)c3ccco3)CC2)ccc1OC	?	.	5.6µM	.[12.7 µM]	50µM	.
COc1ccc(CCN(C)Cc2ccc(OC)c(OCc3ccccc3)c2)cc1OC	.	.	3.2µM	?	?	.
Cc1ccc(CNc2ccc3c(c2)OCO3)c(C)c1	/	/	/	13µM	45µM	/
CCn1c(SCC(=O)Nc2nccs2)nnc1-c1ccc(S(=O)(=O)N2CCCCCC2)cc1	.	/	.	.	.	.
O=C(Cc1ccc(S(=O)(=O)N2CCOCC2)s1)Nc1ccc(N2CCOCC2)cc1	.	.	.	?	/	.
CCN(CC)S(=O)(=O)c1ccc(NC(=O)c2c(C)oc3ncnc(N4CCCCC4)c23)cc1	.	/	.	.	.	.
COc1ccc(CNC(=O)CNS(=O)(=O)c2cccc(C#N)c2)cc1OC	.	/	.	50.1µM	.	.
COc1cc(OC)cc(OCC(O)Cn2ccnc2)c1 (stereo not given)	.	.	.	.	.	.
O=C(NCc1ccccc1F)C(=O)NCC(c1cccs1)S(=O)(=O)c1cccs1 (stereo not given)	.	/	.	.	.	.
C=CCn1c(SCC(N)=O)nnc1-c1cccc(Br)c1	.	.	.	.	.	.
N#CC1=C(N)OC2=C(C(=O)CCC2)C12CCC1(CC2)OCCO1	.	.	.	79µM	.	.
Oc1ccc(-c2csc(Nc3ccccn3)n2)c(O)c1	.	.	.	45µM	.	.
COc1ccc(-n2c(O)c(/C=N/NS(=O)(=O)c3ccc(C)cc3)c3ccccc3c2=O)cc1OC	.	.	?	11µM	?	.
O=C(COc1ccccc1)NC(NC(=S)Nc1ccccc1C(=O)O)C(Cl)(Cl)Cl (stereo not given)	?	.	32µM	?	.	.
CC(=O)Nc1ccc(NC(=O)CSc2ccc3nnc(-c4cccnc4)n3n2)cc1	.	/	.	32µM	.	.
O=C(CCn1c2c(c3ccccc31)CCCC2)NNC(=O)c1ccccc1C(=O)O	.	.	.	/	70.8µM	.
O=C1c2ccccc2C(Nc2ccc3c(c2)OCO3)N1Cc1ccco1 (stereo not given)	?	.	56µM	10µM	45µM	.
CC1CCc2nc3ccc(S(=O)(=O)N4CCC(C(=O)NC5CCCC5)CC4)cc3c(C(=O)O)c2C1 (stereo not given)	.	/	.	44.7µM	.	.
CCOc1cc(N2CCOCC2)c(OCC)cc1NC(=O)COC(=O)c1ccccc1C	.	.	.	.	.	.
CN(C)CCCN=c1cc(-c2ccccc2)oc2ccc(Cl)cc12	.	/	.	56.2µM	?	.
CCC1CCCCN1S(=O)(=O)c1ccc(-n2cnnn2)c(C)c1 (stereo not given)	.	/	.	.	.	.
COc1ccc(C2c3[nH]c4ccccc4c3C[C@H]3C(=O)N(C4CCN(Cc5ccccc5)CC4)CC(=O)N23)cc1OC (stereo not given in full)	.	/	?	13µM	?	.
CCC(=O)c1ccc(NC(C)=O)cc1O	.	.	.	.	.	.
SMILES	HP1b binding inh	L3MBTL1 block	JMJD2A Tudor	G9a block	BAZ2B block	GLS inh
C=CCN(CC=C)c1cnn(-c2nc3ccccc3[nH]2)c(=O)c1Cl	.	/	.	?	?	.
CCOC(=O)CN1C(=O)c2ccccc2C1=O	.	/	.	.[12.7 µM]	.	.
Cc1ccc(S(=O)(=O)CCNC(=O)Cc2ccccc2)cc1	.	.	20µM	.	.	.
Cc1cc(Cl)c2oc(C(=O)N3CCOCC3)c(C)c2c1	/	/	/	/	/	.
O=C1NC(=O)/C(=C\c2ccsc2)N1	.	/	31.6µM	.	.	.
CC(CNC(=O)c1cncc(O)c1)NC(=O)c1cncc(O)c1 (stereo not given)	.	.	50µM	45µM	?	.
Cc1c(Cl)cccc1-n1ncc(C(=O)NC2CCCC2)c1C1CCN(C(=O)OC(C)(C)C)CC1	.	/	.	.	.	.
